The source made the active and inactive calls. No stated cut-off is given here; in the data, active means inhibition above about 50%; inactive means the rest.
Target: Vascular endothelial growth factor receptor 2 (Homo sapiens) (UniProt P35968)
Test: Biochemical primary assay, inhibitors of H. sapiens VEGFR2, LANCE Ultra time-resolved FRET readout, NPC library (AID 1117353)
Settings: LANCE Ultra TR-FRET kinase assay; at 20 µM (top of the series)

Sequence of Vascular endothelial growth factor receptor 2 (Homo sapiens) (P35968 whole entry, looked up): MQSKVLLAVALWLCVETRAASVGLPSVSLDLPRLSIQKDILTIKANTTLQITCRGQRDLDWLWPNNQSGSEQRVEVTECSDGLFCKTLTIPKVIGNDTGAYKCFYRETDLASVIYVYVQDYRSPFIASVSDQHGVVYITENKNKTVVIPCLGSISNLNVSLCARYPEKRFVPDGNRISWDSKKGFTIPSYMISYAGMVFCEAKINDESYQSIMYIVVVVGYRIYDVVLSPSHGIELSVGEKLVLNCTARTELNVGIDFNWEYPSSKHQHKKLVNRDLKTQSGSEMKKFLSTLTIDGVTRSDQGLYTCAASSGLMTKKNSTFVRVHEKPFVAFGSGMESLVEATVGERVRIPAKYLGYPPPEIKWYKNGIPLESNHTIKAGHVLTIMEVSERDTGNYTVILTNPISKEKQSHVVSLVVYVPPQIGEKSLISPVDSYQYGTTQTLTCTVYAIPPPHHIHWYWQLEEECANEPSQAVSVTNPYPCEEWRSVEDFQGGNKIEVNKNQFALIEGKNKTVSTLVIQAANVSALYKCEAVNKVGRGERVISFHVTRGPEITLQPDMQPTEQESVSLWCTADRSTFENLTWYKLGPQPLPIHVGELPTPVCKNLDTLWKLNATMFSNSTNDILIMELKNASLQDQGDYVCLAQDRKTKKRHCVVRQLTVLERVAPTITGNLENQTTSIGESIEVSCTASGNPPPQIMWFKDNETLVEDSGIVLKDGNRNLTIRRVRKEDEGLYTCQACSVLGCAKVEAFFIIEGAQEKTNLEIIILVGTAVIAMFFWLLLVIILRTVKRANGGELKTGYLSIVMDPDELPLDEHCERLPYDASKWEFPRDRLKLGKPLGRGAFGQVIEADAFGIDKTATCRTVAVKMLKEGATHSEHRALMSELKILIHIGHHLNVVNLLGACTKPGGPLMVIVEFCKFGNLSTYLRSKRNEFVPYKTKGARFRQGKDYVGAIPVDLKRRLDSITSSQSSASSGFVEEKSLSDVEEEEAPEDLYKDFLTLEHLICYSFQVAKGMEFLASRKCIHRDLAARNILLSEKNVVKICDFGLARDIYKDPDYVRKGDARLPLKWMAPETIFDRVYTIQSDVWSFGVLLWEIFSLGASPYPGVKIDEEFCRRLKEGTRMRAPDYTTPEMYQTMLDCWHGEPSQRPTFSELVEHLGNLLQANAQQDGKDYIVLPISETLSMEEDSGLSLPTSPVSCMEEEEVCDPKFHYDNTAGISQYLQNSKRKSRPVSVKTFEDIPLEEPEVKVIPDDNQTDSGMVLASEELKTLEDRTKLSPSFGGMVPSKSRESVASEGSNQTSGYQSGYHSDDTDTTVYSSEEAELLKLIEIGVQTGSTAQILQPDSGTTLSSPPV

Compound | inhibition
NC(=NCCCCCCN=C(N)/N=C(\N)Nc1ccc(Cl)cc1)/N=C(\N)Nc1ccc(Cl)cc1 | -1.66% (inactive)
CC[C@@H]([C@H](C)O)n1ncn(-c2ccc(N3CCN(c4ccc(OC[C@@H]5CO[C@@](Cn6cncn6)(c6ccc(F)cc6F)C5)cc4)CC3)cc2)c1=O | 22.9% (inactive)
COc1ccc(-c2ccc3cc(C(=O)O)ccc3c2)cc1C12CC3CC(CC(C3)C1)C2 | 96.3% (active)
CCCCCCCCCCCCCCCC[n+]1ccccc1 | -114% (inactive)
Cn1cnc([N+](=O)[O-])c1Sc1ncnc2nc[nH]c12 | -18.2% (inactive)
CSc1ccc2c(c1)C(N1CCN(C)CC1)Cc1ccccc1S2 (configuration not stated) | -11.8% (inactive)
CC(=O)[C@]1(O)Cc2c(O)c3c(c(O)c2[C@@H](O[C@H]2C[C@H](N)[C@H](O)[C@H](C)O2)C1)C(=O)c1ccccc1C3=O | -143% (inactive)
CCCCCCCCCCCCCCCCCCNC(=O)OC1CCN(C(=O)OC[C@H](COC(=O)N(Cc2cccc[n+]2CC)C(=O)c2ccccc2OC)OC)CC1 | -459% (inactive)
COc1cc([C@@H]2c3cc4c(cc3[C@H](O)[C@H]3COC(=O)[C@H]23)OCO4)cc(OC)c1OC | 28.2% (inactive)
C[n+]1c2cc(N)ccc2cc2ccc(N)cc21 (tested in a mixture with another compound) | -22% (inactive)
Cc1cc2c(C(C)C)c(O)c(O)c(C=O)c2c(O)c1-c1c(C)cc2c(C(C)C)c(O)c(O)c(C=O)c2c1O | -2.11% (inactive)
O=c1[nH]c(=O)n([C@H]2C[C@H](O)[C@@H](CO)O2)cc1C(F)(F)F | -17.7% (inactive)
